According to the supplement of paper PMC10849652:
Of roughly 8,800 targets only a part is listed; those with a hit were picked by preference. About 0.5% of all pairs of compound and target were hits. Values without a mark were called inactive.

These targets were tested with C[C@H](Nc1ncnc2nc[nH]c12)c1cc2cccc(Cl)c2c(=O)n1-c1ccccc1 [duvelisib] (assay: log2 fold change, soluble protein after heating vs DMSO (PISA); higher = thermal stabilisation; K562 lysate, 10 uM; active = over 0.2 and 3.5 SD of the protein, either way, in both replicates (recomputed)).
Summary of the method: (§1)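 Pellets of K562 cells were dounce-homogenised in PBS pH 7.4 with 1 mM MgCl2, and the crude extract was held at 1 mg/mL protein for a 30 min treatment with 10 μM compound. Aliquots were heated for 3 min over 48°C-58°C and pooled before NP-40 was added to 0.5% at 4°C. The supernatant from 21,000xg for 90 min was quantified by TMTpro 16plex LC-MS/MS with channel sums equalised. Values are reported from duplicates as log-two fold change in thermal stability relative to solvent controls.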

Chain of UniProt P25440 (P25440 whole entry, looked up): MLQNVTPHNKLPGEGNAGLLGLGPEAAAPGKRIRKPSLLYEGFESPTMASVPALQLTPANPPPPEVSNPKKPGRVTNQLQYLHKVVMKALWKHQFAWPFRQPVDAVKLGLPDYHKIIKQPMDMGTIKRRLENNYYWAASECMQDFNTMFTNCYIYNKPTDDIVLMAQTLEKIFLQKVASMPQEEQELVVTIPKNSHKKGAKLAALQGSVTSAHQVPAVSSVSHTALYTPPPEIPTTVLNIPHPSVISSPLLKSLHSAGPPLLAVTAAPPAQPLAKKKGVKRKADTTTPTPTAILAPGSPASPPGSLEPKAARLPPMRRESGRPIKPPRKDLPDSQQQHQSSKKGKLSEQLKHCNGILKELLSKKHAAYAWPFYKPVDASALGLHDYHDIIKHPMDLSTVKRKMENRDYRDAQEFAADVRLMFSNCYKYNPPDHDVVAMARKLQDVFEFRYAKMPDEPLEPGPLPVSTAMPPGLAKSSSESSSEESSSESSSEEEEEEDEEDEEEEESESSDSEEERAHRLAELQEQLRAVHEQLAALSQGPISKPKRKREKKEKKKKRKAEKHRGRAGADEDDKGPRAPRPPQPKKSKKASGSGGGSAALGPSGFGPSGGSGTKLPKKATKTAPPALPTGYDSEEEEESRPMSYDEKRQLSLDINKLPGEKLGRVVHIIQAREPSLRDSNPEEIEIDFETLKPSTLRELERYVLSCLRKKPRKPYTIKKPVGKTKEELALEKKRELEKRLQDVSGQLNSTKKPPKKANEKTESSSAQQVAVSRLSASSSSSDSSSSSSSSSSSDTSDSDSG
Chain of UniProt P40227 (P40227 whole entry, looked up): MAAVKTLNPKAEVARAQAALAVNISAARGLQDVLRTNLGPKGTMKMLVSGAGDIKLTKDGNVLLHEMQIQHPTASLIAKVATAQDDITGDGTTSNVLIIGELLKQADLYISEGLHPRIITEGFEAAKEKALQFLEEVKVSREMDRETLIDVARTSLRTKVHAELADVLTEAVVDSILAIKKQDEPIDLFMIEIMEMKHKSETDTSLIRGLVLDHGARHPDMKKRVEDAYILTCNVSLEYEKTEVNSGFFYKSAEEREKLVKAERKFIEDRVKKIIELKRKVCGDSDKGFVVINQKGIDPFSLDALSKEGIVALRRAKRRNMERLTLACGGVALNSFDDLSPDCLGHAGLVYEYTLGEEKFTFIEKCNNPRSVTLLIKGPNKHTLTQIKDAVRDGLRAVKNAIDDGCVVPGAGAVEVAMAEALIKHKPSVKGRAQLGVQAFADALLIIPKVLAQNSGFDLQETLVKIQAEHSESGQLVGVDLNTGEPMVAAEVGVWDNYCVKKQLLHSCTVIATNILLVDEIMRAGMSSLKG
Chain of UniProt Q96B23 (Q96B23 whole entry, looked up): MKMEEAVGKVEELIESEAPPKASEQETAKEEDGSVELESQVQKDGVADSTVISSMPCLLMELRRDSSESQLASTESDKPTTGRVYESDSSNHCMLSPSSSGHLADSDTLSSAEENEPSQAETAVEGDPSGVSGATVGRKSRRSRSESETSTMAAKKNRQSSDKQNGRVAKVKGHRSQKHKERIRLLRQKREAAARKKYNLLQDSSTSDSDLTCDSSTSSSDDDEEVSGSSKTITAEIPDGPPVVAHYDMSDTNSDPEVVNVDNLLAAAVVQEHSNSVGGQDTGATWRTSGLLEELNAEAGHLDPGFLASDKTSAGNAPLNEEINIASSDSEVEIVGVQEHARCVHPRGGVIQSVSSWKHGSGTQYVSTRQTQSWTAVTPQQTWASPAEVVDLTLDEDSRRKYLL
Chain of UniProt Q13111 (Q13111 whole entry, looked up): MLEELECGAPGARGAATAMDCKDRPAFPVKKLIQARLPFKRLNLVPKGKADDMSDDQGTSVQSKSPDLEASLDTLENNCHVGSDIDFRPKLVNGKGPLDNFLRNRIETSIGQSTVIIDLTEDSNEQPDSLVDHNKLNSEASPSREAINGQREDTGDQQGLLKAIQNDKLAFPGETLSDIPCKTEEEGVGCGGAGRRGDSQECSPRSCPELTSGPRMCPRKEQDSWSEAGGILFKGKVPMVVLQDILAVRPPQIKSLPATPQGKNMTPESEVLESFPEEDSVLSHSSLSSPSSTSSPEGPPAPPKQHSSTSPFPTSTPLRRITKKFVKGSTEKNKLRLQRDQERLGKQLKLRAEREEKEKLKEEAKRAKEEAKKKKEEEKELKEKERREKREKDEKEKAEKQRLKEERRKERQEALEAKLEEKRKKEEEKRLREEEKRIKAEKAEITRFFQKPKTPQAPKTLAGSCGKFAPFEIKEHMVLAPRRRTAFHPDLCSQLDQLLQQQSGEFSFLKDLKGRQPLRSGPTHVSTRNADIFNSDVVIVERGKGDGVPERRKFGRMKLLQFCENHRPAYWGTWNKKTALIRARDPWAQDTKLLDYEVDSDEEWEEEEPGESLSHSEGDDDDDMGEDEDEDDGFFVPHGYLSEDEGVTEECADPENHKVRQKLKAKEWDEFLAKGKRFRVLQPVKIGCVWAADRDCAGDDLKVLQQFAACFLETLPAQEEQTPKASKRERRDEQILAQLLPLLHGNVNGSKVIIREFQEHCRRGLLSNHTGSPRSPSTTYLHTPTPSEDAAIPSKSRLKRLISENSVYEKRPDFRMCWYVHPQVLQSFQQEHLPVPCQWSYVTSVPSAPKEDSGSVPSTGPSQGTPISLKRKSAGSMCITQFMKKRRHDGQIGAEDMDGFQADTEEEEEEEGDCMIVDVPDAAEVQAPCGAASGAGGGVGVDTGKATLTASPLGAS
Chain of UniProt Q9Y6H1 (Q9Y6H1 whole entry, looked up): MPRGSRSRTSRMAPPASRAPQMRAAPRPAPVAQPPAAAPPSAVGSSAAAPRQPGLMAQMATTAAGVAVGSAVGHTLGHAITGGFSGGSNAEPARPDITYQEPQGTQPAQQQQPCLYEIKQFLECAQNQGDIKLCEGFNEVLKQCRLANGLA
Chain of UniProt O75909 (O75909 whole entry, looked up): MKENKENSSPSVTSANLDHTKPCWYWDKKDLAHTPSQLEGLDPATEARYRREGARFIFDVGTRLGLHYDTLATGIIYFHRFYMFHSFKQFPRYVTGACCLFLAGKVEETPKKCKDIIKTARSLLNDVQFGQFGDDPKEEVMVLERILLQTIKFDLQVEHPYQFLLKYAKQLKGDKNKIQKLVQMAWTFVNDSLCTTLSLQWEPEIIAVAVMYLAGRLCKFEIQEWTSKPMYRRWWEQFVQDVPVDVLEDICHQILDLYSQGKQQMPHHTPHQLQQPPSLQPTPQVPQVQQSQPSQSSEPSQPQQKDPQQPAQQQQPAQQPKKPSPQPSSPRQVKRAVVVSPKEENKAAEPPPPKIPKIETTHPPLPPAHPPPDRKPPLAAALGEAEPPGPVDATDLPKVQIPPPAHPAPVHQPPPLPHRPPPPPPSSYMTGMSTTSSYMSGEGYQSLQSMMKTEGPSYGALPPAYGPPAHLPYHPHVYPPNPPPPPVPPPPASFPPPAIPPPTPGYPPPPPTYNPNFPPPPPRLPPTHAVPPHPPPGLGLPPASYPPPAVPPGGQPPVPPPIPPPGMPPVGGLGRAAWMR
Chain of UniProt Q8TAP6 (Q8TAP6 whole entry, looked up): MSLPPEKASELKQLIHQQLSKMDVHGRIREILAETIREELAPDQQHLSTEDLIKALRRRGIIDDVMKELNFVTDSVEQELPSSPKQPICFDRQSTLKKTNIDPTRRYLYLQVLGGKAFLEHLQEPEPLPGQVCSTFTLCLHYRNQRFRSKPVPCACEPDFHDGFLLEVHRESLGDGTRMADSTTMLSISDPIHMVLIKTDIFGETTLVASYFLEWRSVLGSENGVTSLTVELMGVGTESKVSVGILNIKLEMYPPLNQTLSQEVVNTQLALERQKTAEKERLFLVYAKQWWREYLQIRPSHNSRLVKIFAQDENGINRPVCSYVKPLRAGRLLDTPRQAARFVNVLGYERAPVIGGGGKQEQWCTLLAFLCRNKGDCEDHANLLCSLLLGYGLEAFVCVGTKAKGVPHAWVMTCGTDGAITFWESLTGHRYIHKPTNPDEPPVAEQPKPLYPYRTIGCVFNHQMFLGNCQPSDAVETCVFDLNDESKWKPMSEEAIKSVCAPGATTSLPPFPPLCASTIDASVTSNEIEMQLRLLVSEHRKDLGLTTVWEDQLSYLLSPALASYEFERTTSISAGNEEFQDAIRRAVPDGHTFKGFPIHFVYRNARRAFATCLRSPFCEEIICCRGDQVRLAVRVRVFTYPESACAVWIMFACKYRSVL
Chain of UniProt Q7Z3E2 (Q7Z3E2 whole entry, looked up): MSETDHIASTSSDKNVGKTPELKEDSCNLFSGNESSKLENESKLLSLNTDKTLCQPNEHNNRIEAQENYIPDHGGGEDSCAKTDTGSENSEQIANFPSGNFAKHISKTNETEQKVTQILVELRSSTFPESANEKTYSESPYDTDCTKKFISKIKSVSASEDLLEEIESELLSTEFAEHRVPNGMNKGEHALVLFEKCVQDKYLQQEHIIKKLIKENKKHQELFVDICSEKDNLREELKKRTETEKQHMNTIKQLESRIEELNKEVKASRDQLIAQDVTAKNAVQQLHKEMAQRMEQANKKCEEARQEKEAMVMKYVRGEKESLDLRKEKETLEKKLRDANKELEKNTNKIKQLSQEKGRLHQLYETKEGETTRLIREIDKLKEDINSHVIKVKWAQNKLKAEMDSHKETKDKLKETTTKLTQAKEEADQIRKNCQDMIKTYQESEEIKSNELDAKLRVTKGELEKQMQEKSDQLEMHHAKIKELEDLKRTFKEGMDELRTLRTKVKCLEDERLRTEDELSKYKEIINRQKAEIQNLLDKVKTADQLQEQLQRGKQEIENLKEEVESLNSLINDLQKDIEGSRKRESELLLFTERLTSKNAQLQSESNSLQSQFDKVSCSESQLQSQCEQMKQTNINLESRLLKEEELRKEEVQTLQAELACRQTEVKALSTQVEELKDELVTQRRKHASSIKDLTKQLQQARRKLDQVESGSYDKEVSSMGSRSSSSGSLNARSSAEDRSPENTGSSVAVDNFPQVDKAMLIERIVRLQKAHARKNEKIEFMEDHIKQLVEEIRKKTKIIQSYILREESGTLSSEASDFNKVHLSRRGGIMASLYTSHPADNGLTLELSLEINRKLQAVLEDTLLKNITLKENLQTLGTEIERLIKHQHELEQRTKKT

Target	log2 fold change
BLOC1S6 (UniProt Q9UL45)	0.021
BAG4 (UniProt O95429)	0.043
CCNC (UniProt P24863)	0.009
CALM2 (UniProt P0DP24)	0.086
CEP76 (UniProt Q8TAP6)	0.141
CDS2 (UniProt O95674)	0.088
CCAR2 (UniProt Q8N163)	-0.015
CDKN2AIP (UniProt Q9NXV6)	0.017
BRD3 (UniProt Q15059)	0.1
CEP120 (UniProt Q8N960)	0.005
C18orf25 (UniProt Q96B23)	-0.046
CDAN1 (UniProt Q8IWY9)	0.026
ATAD1 (UniProt Q8NBU5)	-0.051
CCT6A (UniProt P40227)	-0.004
C5orf51 (UniProt A6NDU8)	-0.023
CHCHD4 isoform 2 (UniProt Q8N4Q1)	0.022
CCPG1 isoform 5 (UniProt Q9ULG6)	0.006
CD63 (UniProt P08962)	0.025
CES2 isoform 4 (UniProt O00748)	0.021
CFDP1 (UniProt Q9UEE9)	0.006

Target	log2 fold change
AURKAIP1 (UniProt Q9NWT8)	0.012
CCDC186 (UniProt Q7Z3E2)	0.022
ATP13A1 (UniProt Q9HD20)	-0.004
ATXN2 (UniProt Q99700)	0.025
CHCHD2 (UniProt Q9Y6H1)	-0.008
CDC40 (UniProt O60508)	0
CCNK isoform 4 (UniProt O75909)	0.044
C18orf32 (UniProt Q8TCD1)	-0.203
CHAF1A (UniProt Q13111)	-0.035
CAMK2G isoform 8 (UniProt Q13555)	-0.083
CBX1 (UniProt P83916)	0.03
ATP5PF isoform 2 (UniProt P18859)	-0.021
CCNB1 (UniProt P14635)	0.033
BCL2L12 (UniProt Q9HB09)	0.009
ATP11A (UniProt P98196)	0.081
CAMK1 (UniProt Q14012)	-0.042
CAMLG (UniProt P49069)	-0.001
CHAC2 (UniProt Q8WUX2)	0.038
CANX isoform 2 (UniProt P27824)	0.015
BRD2 isoform 2 (UniProt P25440)	-0.007

These targets were tested with Cc1cc(Nc2cc(CN3CCOCC3)c3nc(C)c(Cc4ccc(Cl)cc4F)n3n2)n[nH]1 [gandotinib] in the same assay as above.
Summary of the method: as §1

Target	log2 fold change
BLOC1S6 (UniProt Q9UL45)	0.031
BAG4 (UniProt O95429)	0.102
CCNC (UniProt P24863)	-0.104
CALM2 (UniProt P0DP24)	0.068
CEP76 (UniProt Q8TAP6)	0.007
CDS2 (UniProt O95674)	0.048
CCAR2 (UniProt Q8N163)	0.058
CDKN2AIP (UniProt Q9NXV6)	0.08
BRD3 (UniProt Q15059)	0.147
CEP120 (UniProt Q8N960)	0.016
C18orf25 (UniProt Q96B23)	0.019
CDAN1 (UniProt Q8IWY9)	-0.073
ATAD1 (UniProt Q8NBU5)	0.386 (active)
CCT6A (UniProt P40227)	-0.018
C5orf51 (UniProt A6NDU8)	-0.143
CHCHD4 isoform 2 (UniProt Q8N4Q1)	0.217
CCPG1 isoform 5 (UniProt Q9ULG6)	-0.089
CD63 (UniProt P08962)	0.209
CES2 isoform 4 (UniProt O00748)	0.016
CFDP1 (UniProt Q9UEE9)	0.066

Target	log2 fold change
AURKAIP1 (UniProt Q9NWT8)	-0.03
CCDC186 (UniProt Q7Z3E2)	-0.061
ATP13A1 (UniProt Q9HD20)	-0.073
ATXN2 (UniProt Q99700)	0.001
CHCHD2 (UniProt Q9Y6H1)	0.021
CDC40 (UniProt O60508)	0.002
CCNK isoform 4 (UniProt O75909)	0.161
C18orf32 (UniProt Q8TCD1)	0.001
CHAF1A (UniProt Q13111)	0.009
CAMK2G isoform 8 (UniProt Q13555)	0.085
CBX1 (UniProt P83916)	-0.143
ATP5PF isoform 2 (UniProt P18859)	-0.185
CCNB1 (UniProt P14635)	-0.078
BCL2L12 (UniProt Q9HB09)	-0.003
ATP11A (UniProt P98196)	0.017
CAMK1 (UniProt Q14012)	0.187
CAMLG (UniProt P49069)	-0.058
CHAC2 (UniProt Q8WUX2)	-0.161
CANX isoform 2 (UniProt P27824)	0.026
BRD2 isoform 2 (UniProt P25440)	-0.133
